From PubChem
Hits are enriched below; roughly 3.9% of the tested compounds scored in any of these assays.
CF NFkB inh: cystic fibrosis NF-kB activation inhibition; KKLEB NF-kB-GFP reporter, PAF-induced, GFP fluorescence overnight; inhibition, % at 5 µM; 360,000 compounds, 0.86% hits;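 active means at least 50% inhibition at 5 µM, scaled per plate between neutral and stimulator controls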;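 further: PAF is a Pseudomonas aeruginosa culture filtrate used as stimulus; plate controls were PAF-stimulated DMSO wells for no effect and unstimulated DMSO wells for full effect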
HIF-2a inh: HIF-2a inhibition; 786-0 RCC cells HIF-2a reporter, luciferase luminescence, overnight; inhibition, % at 18.8 µM; 360,000 compounds, 0.72% hits; AID 624352;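 active means inhibition of the luminescence signal of 40% or more relative to plate controls, in a single-dose primary screen at 18.75 µM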
TWEAK-Fn14 inh: TWEAK-Fn14 signaling inhibition. TWEAK-stimulated Fn14 reporter cells, luciferase luminescence, 8 h. 360,000 compounds, 2% hits. inhibition, % at 10 µM; in the data active means inhibition above about 50%
Peg3 promoter: reduces Peg3 promoter-driven luciferase expression in HeLa. HeLa PEG-Prom luciferase reporter, luminescence, overnight. inhibition, % at 20 µM. 360,000 compounds, 1.7% hits. AID 588405;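 active means inhibition of at least 50% at 20 µM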
KKLEB cytotox: CF airway cell cytotoxicity counter-screen; KKLEB CF airway cells viability, ATPlite luminescence, overnight; stronger effect = lower value; cells stimulated with P. aeruginosa culture filtrate; activity change (cytotoxicity), % at 5 µM; 360,000 compounds, 0.36% hits;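 active means corrected activity change at or below -50% at 5 µM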
TROY signal inh: inhibitors of TROY-dependent NF-kB signaling. Q293 LMP1-TROYcd NF-kB luciferase reporter, 4 h. inhibition, % at 10 µM. 360,000 compounds, 0.98% hits. AID 1347056;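 active means compounds whose plate-normalised and pattern-corrected inhibition of the luciferase reporter signal at the single screening dose is 50% or more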
Numbers without * were called inactive; · = not tested or not shown.

SMILES	CF NFkB inh	HIF-2a inh	TWEAK-Fn14 inh	Peg3 promoter	KKLEB cytotox	TROY signal inh
Cc1cc2c3c(c1C)C1(C(=O)N3C(C)(C)CC2C)C(C#N)=C(N)OC2=C1C(=O)CC(C)(C)C2 (centres undefined)	-2	2	3	21	-2	17
CC1(C)CC[C@]2(C(=O)n3ccnc3)CC[C@]3(C)[C@H](C(=O)C=C4[C@@]5(C)C=C(C#N)C(=O)C(C)(C)[C@@H]5CC[C@]43C)[C@@H]2C1	85*	90*	106*	106*	-70*	75*
Cc1cc(C)c(C(=O)N2CCCC(N3CCN(c4cccc(C(F)(F)F)c4)CC3)C2)o1 (centres undefined)	5	9	0	14	-6	20
CCOc1cc(CNC2CCCC2)cc(Cl)c1OCc1ccccc1	-4	20	-13	57*	-4	9
O=C(Nc1ccc(S(=O)(=O)N2CCCCC2)cc1)c1ccc(CN2CCOCC2)cc1	-9	-2	68*	45	4	53*
O=C(/C=C/c1ccc2c(c1)OCCCO2)c1ccccc1O	33	-158	75*	-176	-22	56*
O=C(CSc1ccccc1)Nc1ccc(-c2nc3ccccc3[nH]2)cc1	7	-125	-44	-196	-12	-48
Cc1cccc(Nc2nc(N)c([N+](=O)[O-])c(N3CCCC(C)C3)n2)c1 (centres undefined)	42	-14	64*	55*	-18	36
CCCCSc1nc2c(cc1C#N)CCC2	2	-24	-10	-9	-4	-43
COCCCNC(=S)Nc1cc(C)c(C)cc1C	7	12	-4	14	0	14
CSc1nnc(NC(=O)c2nc(S(=O)(=O)Cc3ccccc3)ncc2Cl)s1	91*	3	98*	105*	-82*	26
Cc1nc(Oc2ccc(S(=O)(=O)N3CCOCC3)cc2Cl)c2c3c(sc2n1)CCCC3	-6	28	60*	28	-4	29
c1ccc(-c2noc(-c3ccc4ccccc4c3)n2)nc1	-42	88*	105*	87*	-91*	86*
COc1ccc(-n2c(Cc3cccn3C)nnc2SCC(=O)Nc2cc(Cl)ccc2OC)cc1	16	9	62*	17	-30	3
O=C(Nc1ccc(C(F)(F)F)cc1)c1cc(-c2cccnc2)nc2ccc(Br)cc12	0	-3	24	42	-14	17
COc1cc(OC)c(C(=O)O/N=C(\N)c2ccccn2)cc1OC	-27	-78	-24	-34	7	-26
COc1ccc(-n2c(C)c([N+](=O)[O-])c3ccc(O)c(CN4CCCCC4)c32)cc1	73*	20	49	10	-33	40
C=CCNC(=O)CCCCCNS(=O)(=O)c1ccc(OC)cc1	-1	12	0	2	0	-2
O=C(Oc1ccc(N(C(=O)c2ccncc2)S(=O)(=O)c2ccc(Cl)cc2)cc1)c1ccncc1	1	9	24	6	14	36
c1cnc2ccc(-c3ccc4ncccc4c3)cc2c1	58*	-56	6	-189	-33	25
CCOc1ccc(NC(=O)CCCn2nc(C)c3c(C)n(-c4ccccc4)nc3c2=O)cc1	-7	18	12	6	11	-15
COc1cc2ccccc2cc1C(=O)Nc1ccc(N2CCN(C(=O)C(C)C)CC2)cc1	-30	-13	32	77*	6	44
Brc1cc2c(cc1COc1ccc(-c3nn[nH]n3)cc1)OCO2	1	-145	-10	-54	0	-60
NS(=O)(=O)c1ccc(CCNCc2cc(Cl)ccc2OCc2ccccc2)cc1	19	7	3	10	1	14
CCN(CC)c1ccc(/C=C2\SC(=O)N(C(C)C)C2=O)o1	-19	-18	38	89*	13	1
SMILES	CF NFkB inh	HIF-2a inh	TWEAK-Fn14 inh	Peg3 promoter	KKLEB cytotox	TROY signal inh
CC1CCN(CCCNC(=O)CN2CCN(Cc3ccc(Cl)cc3)C2=O)CC1	-4	9	3	-4	-4	-9
Cc1cc(O)c(C2=Nc3ccccc3SC(c3ccc(Cl)cc3)C2)c(=O)o1 (centres undefined)	14	-78	77*	-184	-24	75*
COCCN(C(=O)COC(=O)/C=C/c1ccc(Cl)c(Cl)c1)c1c(N)n(Cc2ccccc2)c(=O)[nH]c1=O	-5	12	6	5	2	4
COc1cc(SC)ccc1C(=O)Nc1ccccn1	-4	-169	56*	-167	-40	-7
CCCCn1c(=N)n(CCOc2ccc(C)cc2)c2ccccc21	4	17	-6	100*	-3	14
COc1ccc(C)cc1S(=O)(=O)N1CCCC(C(=O)NCc2ccccn2)C1 (centres undefined)	-10	9	18	6	-2	-20
CCC(=O)c1ccc(OCC(=O)NC2CCCC2)cc1	-14	-46	9	-19	-22	-3
CC(C)Cn1c(N)c(C(=O)CSc2ccc3c(c2)OCCO3)c(=O)n(C)c1=O	45	11	69*	21	-12	50
Clc1ccc(-c2cn3cc(Br)ccc3n2)cc1Cl	3	-86	58*	-67	-7	28
COc1ccc(N(C(=O)c2cc3ccccc3oc2=O)C2C=CS(=O)(=O)C2)c(OC)c1 (centres undefined)	-16	12	16	1	9	4
C/C(=N\NC(=O)c1ccncc1)c1cccs1	4	-79	-3	-52	-2	-4
COc1ccc(NS(=O)(=O)c2cc(NC(=O)c3cncc(Br)c3)ccc2OC)cc1	31	15	52*	24	-11	32
CCOC(=O)N1CCN(C(=O)CSc2nnc(-c3ccc(C(C)(C)C)cc3)o2)CC1	10	-74	-12	-150	-14	-10
COc1ccccc1C(=O)Nc1c[nH]c(=O)[nH]c1=O	-20	2	3	64*	14	-10
CCN=c1scc(C)n1/N=C/c1cc(Br)c(O)c(Br)c1	2	-38	10	-21	6	53*
O=C1NC(=S)N/C1=C/c1ccc(Oc2ccc(C(F)(F)F)cc2[N+](=O)[O-])c(Cl)c1	0	-10	-5	-6	13	14
CC(C)C[C@@H](CN1CCC[C@@H]1CN1C(=S)NC[C@@H]1Cc1ccccc1)N1C[C@H](Cc2ccc(O)cc2)N(CCc2ccccc2)C1=S	23	3	12	1	-3	-5
CN1CCN(c2ccc(-c3cc(NC=O)c4ncc(-c5ccccc5)n4c3)cc2)CC1	-6	-58	22	79*	-5	41
O=C(CCl)Nc1ccc(N2CCCCCC2)cc1	-11	5	-5	84*	8	-15
COCc1cc(=O)n2c(-c3ccc(C)cc3)n[nH]c2n1	4	-23	15	-35	9	-18
COc1ccc(Cl)cc1Nc1nc(N)c2ccccc2n1	-14	-133	-12	-85	6	-74
CCCc1nnc(NC(=O)CNc2ccc(F)cc2)s1	1	-13	81*	-19	-8	·
